# Screen size: about 330,000 compounds; about 1,900 (0.58%) were called active. Inconclusive results (about 4%) are left out. These entries were drawn from the full list. Measured potencies and affinities stand elsewhere. A number with no mark means an inactive call. No stated cut-off is given here; in the data, inconclusive means inhibition above about 70% without an active follow-up result; inactive means below that.
# Experiment: M. tuberculosis growth inhibition, HTS (AID 449762);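 further: bacterial growth assessed after seven days of incubation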
# Conditions: M. tuberculosis H37Rv growth inhibition, 7H9 media; at 25 µM; stronger effect = higher value
row,Compound,inhibition [%]
1,Cn1c(O)c(C=Nc2ccc(Br)cc2)sc1=O,2
2,N=c1oc2cc(O)ccc2cc1C(=O)Nc1ccccn1,9.75
3,N=c1oc2ccccc2cc1C(=O)Nc1ccccc1,-6.06
4,O=C(NCc1nnc(SCC(=O)N2CCCC2)o1)c1ccc(F)cc1,-1.8
5,Cc1cc(C)c(C(=O)N(C)CC2CCCN(CCc3ccccc3F)C2)o1 (configuration not stated),7.36
6,CCOC(=O)C1(CCCc2ccccc2)CCN(C(=O)c2ccoc2)CC1,3.78
7,O=C(Nc1cn(-c2ccccc2)nc1-c1ccc(Cl)cc1)c1ccccc1,12.2
8,CC(=O)Nc1cn(-c2ccccc2)nc1-c1ccccc1,8.61
9,Oc1cc(NCCc2cccnc2)cc2cccnc12,11.9
10,NS(=O)(=O)c1cccc(NC(=O)c2ccc3nc[nH]c3c2)c1,1.29
11,CC12CCC(=O)N1C(C(=O)Nc1ccc(F)cc1)CS2 (configuration not stated),-9.52
12,CC(C)c1ccc(NC(=O)C2CSC3(C)CCC(=O)N23)cc1 (configuration not stated),5.83
13,Cc1ccc(CNC(=O)c2ccc(N3CCC4(CC3)CC(c3ccccc3)=NO4)c(NC(=O)c3ccc(Br)cc3)c2)cc1,-2.65
14,Nc1c(C(=O)OCC(=O)NCc2ccccc2)[nH]c(=O)[nH]c1=O,1.89
15,Cc1[nH]c(=O)[nH]c(=O)c1/C=C/C(=O)O,-3.99
16,COc1ccc(-c2cc(C(F)F)n3ncc(C(=O)N4CCc5ccccc5C4)c3n2)cc1,15.6
17,Cc1cc(C(F)F)n2ncc(C(=O)N3CCc4ccccc4C3)c2n1,-2.51
18,CCN(CC(=O)Nc1c(F)cccc1F)C(=O)c1ccc2c(c1)OCO2,-12.6
19,COc1ccc(S(=O)(=O)CC(O)CN2CCCC2=O)cc1 (configuration not stated),-0.37
20,COc1cccc(N2C(=O)CN(Cc3ccc(OC)c(OC)c3)C2=S)c1,2.7
21,C/C(CC1CC2=C(CC1(C)C)C(C)(C)CCC2)=N\NC(N)=S (configuration not stated),-0.2
22,CC1=C(CC/C(C)=N/NC(N)=S)C(C)(C)CCC1,12
23,CC(C)n1ncc2c(C(=O)Nc3ccc(S(C)(=O)=O)cc3)cc(C3CC3)nc21,2.05
24,CCn1c(=O)cc(SCC(=O)Nc2ccc(OC)c(OC)c2)c2ccccc21,-7.13

row,Compound,inhibition [%]
1,Cc1cc(C)cc(NC(=S)N2CCC(NC(=O)C3CCCCC3)CC2)c1,-1.01
2,CCOP(=O)(OCC)C(O)c1cc(OC)c(OC)c(OC)c1 (configuration not stated),0.28
3,Cc1csc(CNc2ncnc3ccc(-c4cccnc4)cc23)c1,2.87
4,Fc1ccc(/C=N/NC2=Nc3cccc4cccc2c34)cc1,-8.86
5,C(=N\NC1=Nc2cccc3cccc1c23)/c1ccccc1,9.94
6,CC(=O)c1c(C)[nH]c(C(=O)Nc2cccc(S(=O)(=O)N3CCOCC3)c2)c1C,-28
7,O=C(O)CNC(=S)NCc1ccccc1,-1.14
8,CCOC(=O)c1[nH]c2cc(OC)c(OC)cc2c1NC(=O)CN1CCN(c2ccc(OC)cc2)C(C)C1 (configuration not stated),-2.17
9,COC(=O)c1[nH]c2cccc(OC)c2c1NC(=O)CN1CCN(c2cccc(OC)c2)C(C)C1 (configuration not stated),52.6
10,O=C(c1cc2ccccc2oc1=O)N1CCN(Cc2ccc3c(c2)OCO3)CC1,-3.79
11,C=C(c1ccccc1O)n1ccnc1,0.25
12,Cc1cccc(C(=O)NNC(=O)c2ccccc2)c1,-6.62
13,Cc1cccc(C(=O)NNC(=O)c2cccc(C)c2)c1,-16.6
14,O=C(COc1ccccc1)NNC(=S)NC(=O)c1ccccc1,56.3
15,O=C(COc1ccccc1)NNC(=S)NC(=O)c1ccc(Cl)cc1Cl,55.5
16,O=C(c1cc(Br)c(Br)s1)N1CCN(C/C=C/c2ccccc2)CC1,-4.13
17,OCCOCCn1c(C2CCCN2c2nc(-c3ccc(F)cc3)cs2)nc2cc(C(F)(F)F)ccc21 (configuration not stated),2.16
18,CCOc1ccc(-n2nnc3c(=O)n(C/C=C/c4ccccc4)cnc32)cc1,-10.8
19,CC(=O)Nc1ccc(C(=O)CN2C(=O)NC3(CCCCCC3)C2=O)c(F)c1,-9.64
20,CC(C)c1ccc(OC(=O)c2cccc(S(=O)(=O)N3CCN(C)CC3)c2)cc1,10.8
21,CC1(C)N=C(N)N=C(N)N1c1cccc(CN)c1,-3.4
22,Brc1ccc2ncc(Br)cc2c1,2.82
23,Nc1ccc(Br)cc1Br,-6.59

# — PubChem BioAssay AID449762 (Southern Research Specialized Biocontainment Screening …, 2010)
